Test results: PubChem BioAssay (NCI)
This is part of a sample that, as a whole, favours compounds with a hit. Of some 79,000 tested, about 15% had one in any assay. No stated cut-off is given here; in the data, active means growth inhibition above about 70%; inactive means the rest. Where a SMILES comes first, the peptide text is derived from it. [ ]: non-standard residue; d: D form. The star is where a group is joined. Hyp = O=C(O)[CH]1C[CH](O)CN1; Cbz = O=C(OCc1ccccc1)*

Key:
[1] = NCI Yeast Anticancer Drug Screen. Data for the rad50 strain (AID 155);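 further: 0% = growth of vehicle-only cultures of the same strain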; conditions: S. cerevisiae rad50 strain growth inhibition; at 50.0 µM; active compounds read high
How it was run: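 Inhibition values express reduced yeast growth in compound-treated cultures relative to vehicle-treated controls.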

[2] = NCI Yeast Anticancer Drug Screen. Data for the mec2-1 strain (AID 157); conditions: S. cerevisiae mec2-1 strain, at 50.0 µM, active compounds read high
How it was run: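 Compounds were applied to mec2-1 yeast cells. Their growth was then compared with that of vehicle-treated cultures to give growth inhibition.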

[3] = NCI Yeast Anticancer Drug Screen. Data for the sgs1 mgt1 strain (AID 161);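 further: 0% = growth of cultures given vehicle only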; conditions: S. cerevisiae sgs1 mgt1 strain, at 50.0 µM, active compounds read high
How it was run: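 This yeast growth screen uses a strain with defined DNA-repair lesions; compound-treated growth is compared with vehicle-treated growth.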

[4] = NCI Yeast Anticancer Drug Screen. Data for the cln2 rad14 strain (AID 165);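 further: 0% = growth equal to vehicle treated cultures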; conditions: S. cerevisiae cln2 rad14 strain, at 50.0 µM, active compounds read high
How it was run: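 Strain: cln2 rad14 yeast, altered in cell cycle control and DNA damage repair. Read-out: growth inhibition vs vehicle.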

[5] = NCI Yeast Anticancer Drug Screen. Data for the bub3 strain (AID 167); conditions: S. cerevisiae bub3 mutant strain, at 50.0 µM, active compounds read high
How it was run: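 Steps: expose the mutant yeast strain to compound; grow alongside vehicle-treated cultures; measure growth; express inhibition against the vehicle cultures.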

[6] = NCI Yeast Anticancer Drug Screen. Data for the mlh1 rad18 strain (AID 175); conditions: S. cerevisiae mlh1 rad18 strain growth inhibition; at 50.0 µM; active compounds read high
How it was run: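 A repair-deficient yeast strain is exposed to test compound, and growth is scored relative to vehicle-treated controls.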

Measured: growth inhibition

O=C(N/C(=C/c1ccc(Cl)cc1)c1nc2ccccc2c(=O)n1Nc1ccc([N+](=O)[O-])cc1[N+](=O)[O-])c1ccccc1
inactive: [1] -19% | [2] -5% | [3] -19.7% | [4] 0.3% | [5] -21.6% | [6] -17.5%

CCc1ccc(O)c(CN2CCN(Cc3cc(CC)ccc3O)CC2)c1
inactive: [1] -2.85% | [2] -15.7% | [3] 20.5% | [4] -18.4% | [5] -4.8% | [6] 17.1%

O=c1nc(NO)cnn1C1OC(CO)C(O)C1O (stereo not given)
inactive: [1] 13.7% | [2] -0.2% | [3] 16.4% | [4] -26.4% | [5] -11.8% | [6] 11.7%

Cc1cccc(C)c1NC(=O)C(=O)C(C#N)c1ccccc1Cl (stereo not given)
inactive: [1] -13.2% | [2] -47.7% | [3] -10.8% | [4] -1.1% | [5] 4.85% | [6] -11.5%

OCC1OC(O)C(N=Cc2ccc3c(c2)OCO3)C(O)C1O (stereo not given)
inactive: [1] 13.7% | [2] -14.6% | [3] -14.2% | [4] 1.45% | [5] -20.6% | [6] -19.9%

CCOC(=O)c1cc2c(OC)cc(OC)cc2oc1=O
inactive: [1] 21.8% | [2] 2.6% | [3] 25.1% | [4] 32.8% | [5] 28.9% | [6] 2.55%

O=C(O)C1C2C=CC(O2)C1C(=O)Nc1ncccn1 (stereo not given)
inactive: [1] -0.65% | [2] -33.9% | [3] -14.4% | [4] -23.3% | [5] -35.4% | [6] -3.6%

Cc1cn(C2CC(C)N(CCO)O2)c(=O)[nH]c1=O (stereo not given)
inactive: [1] -8.1% | [2] -1.35% | [3] -16.8% | [4] -11.6% | [5] -14.9% | [6] -74.2%

CCOC(=O)CC(=O)C1CCC2C3CC=C4CC(O)CCC4(C)C3CCC12C (stereo not given)
inactive: [1] 36.5% | [2] 8.3% | [3] 47.4% | [4] 25.9% | [5] 2.1% | [6] 33.9%

O=C1O/C(=C(\Br)c2ccc([N+](=O)[O-])cc2)c2ccccc21
inactive: [1] 30.4% | [2] -27.4% | [3] 19.4% | [4] 0.85% | [5] -5.9% | [6] 1.05%

CCOC(=O)Nc1ccc(F)c(C(F)(F)F)c1
inactive: [1] -8.05% | [2] 4.45% | [3] 8.6% | [4] -52.3% | [5] 11.6% | [6] -4.25%

CC(=O)c1cc2c(cc1C)C(C)CCC2(C)C (stereo not given)
inactive: [1] -7% | [2] -29.4% | [3] -9.6% | [4] -6.1% | [5] 1.9% | [6] -22.5%

CCOC(=O)c1nnsc1NN
inactive: [1] 8.8% | [2] -7.45% | [3] -47.6% | [4] 0.95% | [5] -22.4% | [6] -4.1%

CC1(C)COC(C)(Cc2ccccc2)OC1
inactive: [1] -5.9% | [2] 3.55% | [3] -15.7% | [4] -65.3% | [5] -22.1% | [6] -11.7%

O=C1Oc2ccccc2C(=O)C1=S1CCCC1
inactive: [1] 6.9% | [2] 12.1% | [3] 9.3% | [4] 18.6% | [5] 9.05% | [6] 14.6%

CCN(CC)CCO/N=C(\c1ccccc1)c1ccccn1
inactive: [1] 4.6% | [2] -5.95% | [3] 16.9% | [4] -78.3% | [5] 10.7% | [6] 1.2%

CC1(C)C(=O)N(c2ccccc2)C1c1ccccc1 (stereo not given)
inactive: [1] -6.2% | [2] -5.4% | [3] -1.5% | [4] -40.5% | [5] 12.1% | [6] -5.7%

CCCCCCC(O)CCCCCCCCCCC(=O)OC (stereo not given)
inactive: [1] 33.1% | [2] 4.5% | [3] 20.6% | [4] -26.4% | [5] 12.8% | [6] 33.8%

NC(=O)CNC(=O)C1CC(O)CN1C(=O)C1CCCN1C(=O)OCc1ccccc1 (stereo not drawn) (Cbz-Pro-[Hyp]-Gly-NH2; configuration not given here)
inactive: [1] -3.9% | [2] 1.1% | [3] 1.55% | [4] 4.15% | [5] 9.45% | [6] 2.2%

CCOC1(NC(=O)N(C)C)C2CCCC21 (stereo not given)
inactive: [1] 3.4% | [2] -4.15% | [3] -0.1% | [4] -29.9% | [5] 2.1% | [6] -6.5%

Cn1c(=O)c2c(nc(Cl)n2Cc2ccccc2)n(C)c1=O
inactive: [1] -39.8% | [2] 5.1% | [3] -14.6% | [4] 23.6% | [5] 0.8% | [6] 21.4%

COc1cc(C=O)ccc1OC(C)=O
inactive: [1] -33.3% | [2] -15.3% | [3] -35.9% | [4] -31.4% | [5] -10.6% | [6] -24.3%

O=C(Nc1ccc(S(=O)(=O)NC2CCCCC2)cc1)Oc1ccc([N+](=O)[O-])cc1
inactive: [1] 32.5% | [2] 3.55% | [3] 18.4% | [4] 10.8% | [5] 8.4% | [6] 19.4%

COc1ccc2c(c1)CCC1C(=O)NN=C21 (stereo not given)
inactive: [1] 12.8% | [2] -4.1% | [3] -5.6% | [4] -43.4% | [5] -23.1% | [6] -8%

CCC(CC)NNC(CC)CC
inactive: [1] -1.8% | [2] -0.6% | [3] -8.05% | [4] 5.35% | [5] -16.3% | [6] -8.25%

CN1CCOC(=O)C(C#N)=C1c1ccccc1
inactive: [1] -26.5% | [2] 6.95% | [3] -9.15% | [4] -17% | [5] -7.25% | [6] -3.15%

C[N+](C)(C)c1ccc2c(c1)CCC/C2=N\N
inactive: [1] 12.8% | [2] 9% | [3] 11.6% | [4] -9.2% | [5] 13.5% | [6] 4.3%

CC1OC(c2ccc(Cl)cc2)OC1C (stereo not given)
inactive: [1] 16.4% | [2] 20.9% | [3] 10.9% | [4] -31.6% | [5] -5.7% | [6] 10.7%

CC1=C2C(C)CC3OC(=O)C(C)C3C(O)C2CC1=O (stereo not given)
inactive: [1] 5.8% | [2] -7.5% | [3] 1.2% | [4] -40.8% | [5] -8% | [6] -5.75%

Cc1nnc2n1N=C(c1ccccc1)C(c1ccccc1)S2 (stereo not given)
inactive: [1] 31.8% | [2] 29.9% | [3] 33.5% | [4] 25.9% | [5] 57.4% | [6] 40.3%

COc1ccc(-c2nc3c(nc2-c2ccc(OC)cc2)C(N)=NS(=O)(=O)N3)cc1
inactive: [1] -18.9% | [2] -7.95% | [3] -19.9% | [4] 2.2% | [5] -17.6% | [6] -10.1%

O/N=C/c1ccccn1
inactive: [1] -0.95% | [2] -31.9% | [3] -5.6% | [4] 6.85% | [5] -9.5% | [6] 0%

COc1ccc(CCN2C(=O)c3cccc4c(Br)ccc(c34)C2=O)cc1
inactive: [1] 23.8% | [2] 1.3% | [3] 18.6% | [4] 14.5% | [5] 44.6% | [6] 35.9%

ON=C1CCN(c2ccccc2)CC1
inactive: [1] 10.3% | [2] -30.5% | [3] -10.4% | [4] -44.1% | [5] 1.6% | [6] -18.4%

Cc1c(C(=O)NNc2ccccc2)n2c(=S)[nH]nc2c2ccccc12
inactive: [1] 33.2% | [2] 10.1% | [3] -7.85% | [4] 8.6% | [5] -14.8% | [6] 45.8%

C=C(C)C(=O)O[C@H]1C[C@@]23O[C@@H]2CCC(=C[C@H]2OC(=O)C(=C)[C@H]12)COC3O (stereo not given in full)
inactive: [1] 16.8% | [2] -12.6% | [3] 14.8% | [4] 9.45% | [5] 7.7% | [6] -22.8%

Cn1c(=O)c(C#N)c2n(C)c3ccccc3n2c1=O
inactive: [1] 64.8% | [2] 17.4% | [3] 13.8% | [4] 2.25% | [5] -36.1% | [6] -0.15%

N#CC1C(=O)NC(=O)C(C#N)C1C1C(=O)NC2CCCCC21 (stereo not given)
inactive: [1] 41.2% | [2] 5% | [3] 17.2% | [4] 23.2% | [5] 11.1% | [6] 32.8%

CNC(=O)NC1C(O)COC(OC)C1O (stereo not given)
inactive: [1] -2.65% | [2] 3.4% | [3] -0.6% | [4] -37.1% | [5] -4.15% | [6] 0.25%

O=C(Nc1ncnc2c1ncn2C1OC(COC(=O)c2ccccc2)C(OC(=O)c2ccccc2)C1OC(=O)c1ccccc1)c1ccccc1 (stereo not given)
inactive: [1] 5.15% | [2] 15.6% | [3] -1.25% | [4] 10.8% | [5] 4.05% | [6] 34.6%
